CYP2C19 act – activators of human cytochrome P450 2C19. recombinant CYP2C19, luciferin-H EGE luminescence; hits give high values; 0 = fully inhibited enzyme, 1 = untreated enzyme. activation factor at 5 µM. 96,000 tested, under 10 active;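 active = activation factor of at least 2 at 5 µM in the primary screen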;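 also: 0 = wells with 2.5 mM tranylcypromine and 1 = vehicle-only wells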
Target sequence (P33261 whole entry, looked up): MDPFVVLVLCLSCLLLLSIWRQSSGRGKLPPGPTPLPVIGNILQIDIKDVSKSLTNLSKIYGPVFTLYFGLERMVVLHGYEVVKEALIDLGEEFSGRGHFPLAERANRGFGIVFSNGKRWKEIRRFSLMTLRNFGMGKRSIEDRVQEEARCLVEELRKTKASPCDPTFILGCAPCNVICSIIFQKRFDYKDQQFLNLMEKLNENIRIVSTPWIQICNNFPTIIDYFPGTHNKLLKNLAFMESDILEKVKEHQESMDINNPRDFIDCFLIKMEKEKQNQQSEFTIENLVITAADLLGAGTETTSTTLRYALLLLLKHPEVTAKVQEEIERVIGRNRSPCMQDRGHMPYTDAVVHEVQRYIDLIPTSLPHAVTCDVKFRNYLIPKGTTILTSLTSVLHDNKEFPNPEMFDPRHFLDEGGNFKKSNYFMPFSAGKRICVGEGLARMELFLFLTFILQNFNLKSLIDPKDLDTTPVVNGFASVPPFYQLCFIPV
PLK1 PBD inh – inhibitors of human Plk1 polo box domain binding | P53350 | Plk1 PBD phosphopeptide binding, fluorescence polarization | inhibition, %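 (tested at about 20 µM)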 | hit rate 0.13% among 97,000 | AID 693; in the data active = inhibition above about 34%, passing the limit was not always enough
CYP2C19 inh – inhibitors of human CYP2C19. hit rate 21% among 96,000. P33261. inhibition, % at 5 µM. CYP2C19 Supersomes, luciferin-H EGE luminescence, 30 min;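 active = CYP2C19 inhibition above a set limit at 5 µM in the primary screen, cut at about 50% in these data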;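 also: plate controls were negative control wells for no effect and 2.5 mM tranylcypromine positive control for full effect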
CYP2C9 act – activators of human CYP2C9. P11712. recombinant CYP2C9, luciferin-H conversion, luminescence; hits give high values; factor 1 = untreated enzyme, 0 = blocked. activation factor at 5 µM. hit rate 1.4% among 96,000;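 active = activation factor of 2 or more for CYP2C9 at a 5 µM dose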;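 also: 0 = sulfaphenazole-blocked wells and 1 = vehicle-only wells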
CYP2C9 inhib – blocks human cytochrome P450 2C9; P11712; CYP2C9 Supersomes, luciferin-H conversion, luminescence; inhibition, % at 5 µM; hit rate 20% among 96,000; AID 777;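 active = blocking of liver enzyme CYP2C9 beyond about 50% at 5 µM, limit read from the data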
PLK1 kinase inh – blocks human PLK1 kinase activity; P53350; recombinant PLK1 kinase, TR-FRET peptide phosphorylation; inhibition, % at 10 µM; hit rate 0.53% among 97,000;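 active = inhibition of 50% or more in the single-concentration screen; inactive = inhibition below 50%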;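 also: 0% = DMSO max control and 100% = H-89 dihydrochloride min control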
Active calls of the source: *; · = not tested or not shown. Hits are enriched below; roughly 28% of the tested compounds scored in any of these assays.

SMILES	CYP2C19 act	PLK1 PBD inh	CYP2C19 inh	CYP2C9 act	CYP2C9 inhib	PLK1 kinase inh
O=C(COC(=O)CNS(=O)(=O)c1ccccc1)Nc1ccc(Cl)cn1	1	-24	4	1	-2	-3
COc1ccc2nc(SCC(=O)Nc3ccc4c(c3)OCCO4)[nH]c2c1	0.6	17	36	0.2	81*	-10
Cc1ccccc1Nc1nnc(SCc2cc([N+](=O)[O-])cc3c2OCOC3)s1	0	19	100*	0.4	62*	-11
O=C(CSc1nnc(Cc2ccccc2)o1)N1CCOCC1	1	-5	0	1	-5	3
O=C(O)c1ccccc1C(=O)N1CC=C(c2ccccc2)CC1	1.2	-3	-16	1.1	-6	4
N#Cc1c(NC(=O)Cn2nc(C(F)(F)F)c3c2CCCC3)sc2c1CCC2	0.9	-18	6	0.8	24	-7
COc1ccc(Cn2nnnc2C(c2ccncc2)N2CCOCC2)cc1 (stereo not given)	0.1	-6	90*	0.2	78*	-7
CCN(CC)S(=O)(=O)c1ccc(S(=O)(=O)N(CC(=O)Nc2ccccc2)Cc2ccco2)cc1	·	-1	·	·	·	-5
CCCn1c(=O)c2ccccc2n2c(SCc3c(C(=O)OCC)oc4ccccc34)nnc12	0.4	29	59*	0.4	64*	-10
CC(=O)Nc1cc(C(=O)N2CCCC2)ccc1Sc1ccc(C)cc1	0.4	-5	65*	0.6	36	-6
Cc1cc(=O)[nH]c(SCC(=O)Nc2ccc(Cl)cn2)n1	0.5	-23	46	0.8	17	-4
COc1ccc(N(C(=O)c2ccco2)S(=O)(=O)c2cc(Cl)c(Cl)cc2Cl)cc1	0	6	97*	0.1	94*	-1
Clc1ccc(-c2nnc(-c3ccccc3Cl)o2)cc1	1.1	-28	-13	1.1	-9	-3
Cc1cc(C)cc(N=c2c([N+](=O)[O-])nn(-c3cccc(Cl)c3)n2O)c1	0.7	34	25	0.8	22	2
CC(=NC(C)C)C1=C(O)CCC1=O	1	·	1	0.9	13	·
COc1ccc(-c2nnn(CC(=O)NCc3ccccc3)n2)cc1OC	·	-8	·	·	·	-18
O=C(CN1CCN(Cc2ccccc2Cl)C1=O)NC1CCCCCCC1	0.3	14	72*	1.1	-7	-30
CC1(NC(=O)c2cc(S(=O)(=O)N3CCCCC3)ccc2Cl)CCS(=O)(=O)C1 (stereo not given)	0.9	-18	6	0.9	12	-10
Cc1nn(Cc2c(F)c(F)c(F)c(F)c2F)c(C)c1NC(=O)c1ccc(COc2ccccc2Cl)o1	0.5	-12	53*	0.4	59*	-8
Cc1ccc(Nc2ccccc2)cc1	·	-8	·	·	·	-4
C=CCN(Cc1cccc(OC)c1OC)S(=O)(=O)N(C)C	0.7	-16	33	0.8	20	-12
Cn1cc(SCC(=O)NCC2CCCO2)c2ccccc21 (stereo not given)	0.6	-23	36	2.2*	-120	-13
CCCc1cc(=O)[nH]c(SCC(=O)NC2CCCCC2)n1	0.6	-8	42	0.9	12	-27
CCn1ncc(/C=N/NS(=O)(=O)c2ccc(Cl)cc2)c1C	0.3	-8	67*	0.1	88*	-17
CC1=CC(C)(C)N2C(=O)C3(N=C(N)NC(Nc4ccccc4)=N3)c3cc(C)cc1c32 (stereo not given)	1	-17	5	0.9	8	-2
SMILES	CYP2C19 act	PLK1 PBD inh	CYP2C19 inh	CYP2C9 act	CYP2C9 inhib	PLK1 kinase inh
Nc1nncn1C(=O)c1cccs1	1	-10	3	1	3	57*
COC(=O)c1c(-n2c(C)cc(C=O)c2C)sc2c1CCCC2	·	-6	·	·	·	9
CCOC(=O)c1cccc(Nc2nc(-c3cccnc3)nc3ccccc23)c1	0.3	5	74*	0.1	88*	-19
O=C(COC(=O)CN1C(=O)c2ccccc2C1=O)Nc1ccc(S(=O)(=O)N2CCCC2)cc1	1.1	-13	-5	0.6	36	-8
COc1ccc(-c2cc(-c3cc(F)ccc3O)[nH]n2)cc1OC	1.1	-4	-10	1.1	-7	-3
CCOC(=O)CC1=C(C(=O)OCC)C(c2ccc(OC)cc2OC)C(C#N)=C(N)O1 (stereo not given)	0.5	14	49	0.4	64*	-8
COc1cc(C)nc(NS(=O)(=O)c2ccccc2)n1	0.9	-13	6	1	1	-5
CCOc1ccc(C2C(C(=O)Nc3ccc(F)cc3)=C(C)Nc3nc(CCCO)nn32)cc1 (stereo not given)	1	-7	4	0.4	62*	-8
O=C(O)CSc1cccc2cccc(C(=O)O)c12	1	·	4	1	3	·
CCCCCC(=O)Nc1ccc(N2CCN(C(=O)c3ccccc3)CC2)cc1	0.6	-5	43	0.5	54*	2
CCCOC(=O)CSC1=C(C#N)C(c2ccccc2OCC)C(C#N)C(=O)N1 (stereo not given)	0.6	-1	43	0.3	67*	-19
CCN(CC)S(=O)(=O)c1cccc(-c2nnc(SCC(N)=O)n2CCc2ccccc2)c1	·	-5	·	·	·	-8
CNC(=S)N(Cc1ccc(OC)cc1)C1CC(=O)N(c2ccc(Cl)cc2)C1=O (stereo not given)	0.4	-26	63*	0.7	30	-2
CCOP(=O)(O)c1ccccc1OCCOc1ccccc1P(=O)(O)OCC	1.2	-26	-19	1.2	-24	-9
CNC(=S)N(Cc1ccc2c(c1)OCO2)C1CC(=O)N(c2ccc(F)cc2)C1=O (stereo not given)	0.1	42	92*	0.2	76*	1
CCN(CC)c1ccc(NC(=O)c2ccco2)c(C)c1	1.1	6	-5	1.3	-33	-11
CC1CC(C)CN(C2CCN(Cc3cccnc3)CC2)C1 (stereo not given)	1	1	3	0.9	12	-10
CS(=O)(=O)c1ccc2nc(NC(=O)CCC(=O)c3cccs3)sc2c1	1	-5	-2	0.7	25	-2
O=C(OC1CCc2ccccc2C1=O)c1ccccc1O (stereo not given)	0.2	1	82*	0.1	90*	-10
COc1cccc(N=c2oc3c(C)ncc(CO)c3cc2C(=O)Nc2ccccc2OC)c1	0.8	5	22	0.2	77*	-6
Cc1ccc(C(=O)Nc2nnc(C3CCCCC3)s2)o1	1	-17	4	1	-4	-6
COc1ccc(C(=O)N2c3ccccc3CC2C)cc1OC (stereo not given)	0.3	-6	66*	0.7	28	-5
O=C(O)Cn1c(SCCOc2ccccc2F)nc2ccccc21	0.9	-6	8	0.3	70*	-11
